Measurements from PubChem BioAssay (Tox21).
Several values for one entry are separate records, joined by “and”; a condition that tells them apart may be missing. Equal values may be shown once. Results filed as inconclusive are left out. Entries that show only a call come without a potency. Activity calls are given as the source filed them. Calls follow the shape of the dose curve; as a rule, active = well fitted inhibition curve with a large enough effect in the signal ratio in the repeat runs; inconclusive = weak or mixed curves, or effect the other way; inactive = flat fitted curve, though single readings scatter; the % refers to the signal ratio.

Assay: qHTS assay for small molecule disruptors of the mitochondrial membrane potential (AID 720635)
Conditions: HepG2 mitochondrial membrane potential, Mito-MPS dye ratio; series mostly up to 83.2 µM; ratio activity, negative = MMP loss: at the top concentration
Text: U.S. Tox21 Program National Center for Advancing Translational Sciences [NCATS] NIH Chemical Genomics Center [NCGC] U.S. Environmental Protection Agency [EPA] National Institutes of Environmental Health Sciences [NIEHS] National Toxicology Program [NTP] U.S. Food and Drug Administration [FDA] Tox21 Assay Overview: Mitochondrial membrane potential (MMP), one of the parameters for mitochondrial function, is generated by mitochondrial electron transport chain that creates an electrochemical gradient by a series of redox reactions. This gradient drives the synthesis of ATP, a crucial molecule for various cellular processes. Measuring MMP in living cells is commonly used to assess the effect of chemicals on mitochondrial function. […] The dye accumulates in the mitochondria of healthy cells as aggregates, with red fluorescence. The mitochondrial potential collapses and the dye can no longer accumulate in the mitochondria and remains in the cytoplasm in monomers, with green fluorescence.
Tox21 Assay Protocol Summary: 2,000 HepG2 cells in 5 uL/well were dispensed into black, clear-bottom 1536-well plates using a Multidrop Combi (Thermo Scientific) dispenser. The assay plates were incubated overnight at 37C to allow cells to attach to the wells, followed by the transfer of 23 nL compound or DMSO vehicle by a pin tool (Kalypsys). The plates were incubated for 1 hr at 37C and 5% CO2, followed by the addition of 5 uL of 2X Mito-MPS dye (BD Biosciences) into each well using Flying Reagent Dispenser (Aurora Discovery) and then following 30 min incubation at 37C. Fluorescence intensity (490nm excitation and 535nm emission for monomers; and 540nm excitation and 590nm emissions for aggregates) was measured using an Envision plate reader.
Potency is read from the fitted curve at half-maximal effect.

| SMILES | ratio activity, negative = MMP loss | Potency |
| --- | --- | --- |
| CN(C)CCOC(c1ccccc1)c1ccccc1 | 18.3% (inactive) | – |
| Nc1c2c(nc3ccccc13)CCCC2 | -2.23% (inactive) | – |
| CCCCC1(COC(=O)CCC(=O)O)C(=O)N(c2ccccc2)N(c2ccccc2)C1=O | – | inactive |
| Nc1ccc(O)c([N+](=O)[O-])c1 | – | 3.03 µM (active) |
| O=C1NS(=O)(=O)c2ccccc21 | – | inactive |
| Nc1ccc(S(N)(=O)=O)cc1 | -2.01% (inactive) | – |
| CC(C)C(=O)Nc1ccc([N+](=O)[O-])c(C(F)(F)F)c1 | – | 13.3 µM (active) and 6.29 µM (active) and 9.69 µM (active) |
| Oc1ccccc1 | – | inactive |
| NC1CCCCC1 | – | inactive |
| C1CCC(C(CC2CCCCN2)C2CCCCC2)CC1 (stereo not given) | – | 5.96 µM (active) |
| CCCCCCCCCCCC[N+](C)(C)Cc1ccccc1 | – | 8.41 µM (active) and 19 µM (active) and 21 µM (active) |
| CS(=O)(=O)OCCCCOS(C)(=O)=O | 26.1% (inactive) | – |
| Cc1c(C(=O)O)c(O)cc2c1C(=O)c1c(O)c([C@@H]3O[C@H](CO)[C@@H](O)[C@H](O)[C@H]3O)c(O)c(O)c1C2=O | – | inactive |
| CCN(Cc1c(F)cccc1Cl)c1c([N+](=O)[O-])cc(C(F)(F)F)cc1[N+](=O)[O-] | – | 54.5 µM (active) |
| CCCc1cc(=O)[nH]c(=S)[nH]1 | -13.2% (inactive) | – |
| CC12CCC(CC1)C(C)(C)O2 | – | inactive |
| Cc1cn([C@H]2C=C[C@@H](CO)O2)c(=O)[nH]c1=O | – | inactive |
| NC(=O)c1cccnc1 | – | inactive |
| C/C=C/C=C/C(=O)O | – | inactive |
| Cc1cc(=O)oc2cc(O)ccc12 | -14.5% [at 39.1 µM] (inactive) | – |

| SMILES | ratio activity, negative = MMP loss | Potency |
| --- | --- | --- |
| CC(=O)C(=O)O | 13.1% (inactive) | – |
| CC(=O)Nc1c(I)c(NC(C)=O)c(I)c(C(=O)O)c1I | – | inactive |
| CCOC(N)=O | – | inactive |
| Cc1cc(C)nc(NS(=O)(=O)c2ccc(N)cc2)n1 | 13.9% (inactive) | – |
| Cc1ccc(S(=O)(=O)O)cc1 | – | inactive |
| CC(C)NCC(O)c1ccc(O)c(O)c1 (stereo not given) | 28.3% (inactive) | – |
| Cc1cccc(C)c1 | – | inactive |
| CN(N=O)C(=O)N[C@@H]1[C@@H](O)[C@H](O)[C@@H](CO)O[C@@H]1O | – | inactive |
| NS(=O)(=O)O | – | inactive |
| CCCCCCc1ccc(O)cc1O | – | 5.96 µM (active) and 4.87 µM (active) and 6.86 µM (active) |
| F[B-](F)(F)F | – | inactive |
| NC(=O)n1c(O)c(C(=O)c2cccs2)c2cc(Cl)ccc21 | – | 11.9 µM (active) |
| CC1(C)O[C@@H]2C[C@H]3[C@@H]4CCC5=CC(=O)C=C[C@]5(C)[C@@]4(F)[C@@H](O)C[C@]3(C)[C@]2(C(=O)CO)O1 | – | inactive |
| NS(=O)(=O)c1cc2c(cc1Cl)NCNS2(=O)=O | – | inactive |
| O=C1O[C@H]([C@@H](O)CO)C(O)=C1O | – | inactive |
| COc1ccc2cc(S(=O)(=O)N[C@H](CC(=O)N[C@H](Cc3ccc(CN4[C@H](C)CCC[C@@H]4C)cc3)C(=O)N(C)C(C)C)c3ccc4c(c3)OCO4)ccc2c1 | – | 10.3 µM (active) |
| Cc1ncc([N+](=O)[O-])n1C | – | inactive |
| CCCCCCCCCCCCCCCC[N+](C)(C)Cc1ccccc1 | – | 4.22 µM (active) and 10 µM (active) and 13.9 µM (active) |
| Cn1c(=O)c2c(ncn2C)n(C)c1=O | 13.4% (inactive) | – |
| C=C1CC[C@H](O)C/C1=C\C=C1/CCC[C@]2(C)[C@@H]([C@H](C)CCCC(C)C)CC[C@@H]12 | -12.4% (inactive) | – |
